Test results taken from the supplement of paper PMC7411054.
Where a name gives a salt, the structure may show the parent alone.

How the values were obtained:
Settings in all cases: treatment time: 24 h
A549-GM130-SQSTM1 [1] = assay: lowest phenotypically active concentration; higher = less potent
Procedure, shortened: (§1)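 The reporter lines, fifteen in total and built by gene editing in A549, HepG2 and WPMY1 cells, used BFP for segmentation alongside GFP and RFP/FusionRed markers. Each was treated at 0.3, 1, 3 or 9 µM for 24 h in four wells and then imaged live, with live-cell features normalised to solvent control wells. Deviation meant ≥3 of 4 wells beyond the 95th percentile of control Euclidean distances; reproducibility meant a median replicate Pearson correlation above the 95th percentile of non-replicates. Only conditions meeting both were scored as phenotypically active.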

HepG2-CANX-COX4 [2] = assay: as above
Procedure, shortened: as §1

HepG2-GM130-SQSTM1 [3] = assay: as above
Procedure, shortened: as §1

HepG2-TUBA1B-RELA [4] = assay: as above
Procedure, shortened: as §1

WPMY1-GM130-SQSTM1 [5] = assay: as above
Procedure, shortened: as §1

A549-ACTB-RAB5A = assay: phenotypically active (imaging signature differs from DMSO and reproducible) at any of 0.3-9 uM (binary (1 = active, 0 = inactive)); higher = active
Procedure, shortened: as §1

A549-CANX-COX4 = assay: as above
Procedure, shortened: as §1

A549-GM130-SQSTM1 [6] = assay: as above
Procedure, shortened: as §1

A549-TP53BP1-CLTA = assay: as above
Procedure, shortened: as §1

A549-TUBA1B-RELA = assay: as above
Procedure, shortened: as §1

HepG2-ACTB-RAB5A = assay: as above
Procedure, shortened: as §1

HepG2-CANX-COX4 [7] = assay: as above
Procedure, shortened: as §1

HepG2-GM130-SQSTM1 [8] = assay: as above
Procedure, shortened: as §1

HepG2-TP53BP1-CLTA = assay: as above
Procedure, shortened: as §1

HepG2-TUBA1B-RELA [9] = assay: as above
Procedure, shortened: as §1

WPMY1-ACTB-RAB5A = assay: as above
Procedure, shortened: as §1

WPMY1-CANX-COX4 = assay: as above
Procedure, shortened: as §1

WPMY1-GM130-SQSTM1 [10] = assay: as above
Procedure, shortened: as §1

WPMY1-TP53BP1-CLTA = assay: as above
Procedure, shortened: as §1

WPMY1-TUBA1B-RELA = assay: as above
Procedure, shortened: as §1

Row | Structure (SMILES) | lowest phenotypically active concentration (A549-GM130-SQSTM1 [1]) [µM] | lowest phenotypically active concentration (HepG2-CANX-COX4 [2]) [µM] | lowest phenotypically active concentration (HepG2-GM130-SQSTM1 [3]) [µM] | lowest phenotypically active concentration (HepG2-TUBA1B-RELA [4]) [µM] | lowest phenotypically active concentration (WPMY1-GM130-SQSTM1 [5]) [µM] | phenotypically active (A549-ACTB-RAB5A) | phenotypically active (A549-CANX-COX4) | phenotypically active (A549-GM130-SQSTM1 [6]) | phenotypically active (A549-TP53BP1-CLTA) | phenotypically active (A549-TUBA1B-RELA) | phenotypically active (HepG2-ACTB-RAB5A) | phenotypically active (HepG2-CANX-COX4 [7]) | phenotypically active (HepG2-GM130-SQSTM1 [8]) | phenotypically active (HepG2-TP53BP1-CLTA) | phenotypically active (HepG2-TUBA1B-RELA [9]) | phenotypically active (WPMY1-ACTB-RAB5A) | phenotypically active (WPMY1-CANX-COX4) | phenotypically active (WPMY1-GM130-SQSTM1 [10]) | phenotypically active (WPMY1-TP53BP1-CLTA) | phenotypically active (WPMY1-TUBA1B-RELA)
1 | CC[C@H]1CN2CCc3cc(OC)c(OC)cc3[C@@H]2C[C@@H]1C[C@H]1NCCc2cc(OC)c(OC)cc21 [emetine] | ≤ 0.3 | ≤ 0.3 | ≤ 0.3 | ≤ 0.3 | ≤ 0.3 | 1 (active) | 1 (active) | 1 (active) | 1 (active) | 1 (active) | 1 (active) | 1 (active) | 1 (active) | 1 (active) | 1 (active) | 1 (active) | 1 (active) | 1 (active) | 1 (active) | 1 (active)
2 | CN1C[C@H](C(=O)N[C@]2(C)O[C@@]3(O)[C@@H]4CCCN4C(=O)[C@H](Cc4ccccc4)N3C2=O)C[C@@H]2c3cccc4[nH]cc(c34)C[C@H]21.CN1C[C@H](C(=O)N[C@]2(C)O[C@@]3(O)[C@@H]4CCCN4C(=O)[C@H](Cc4ccccc4)N3C2=O)C[C@@H]2c3cccc4[nH]cc(c34)C[C@H]21 [dihydroergotamine] | 9 | – | 9 | 9 | 9 | 1 (active) | 0 (inactive) | 1 (active) | 1 (active) | 1 (active) | 1 (active) | 0 (inactive) | 1 (active) | 1 (active) | 1 (active) | 0 (inactive) | 0 (inactive) | 1 (active) | 1 (active) | 0 (inactive)
3 | C/C=C(/C)C(=O)O[C@H]1C(C)=C2[C@H]([C@@H]1OC(=O)CCCCCCC)[C@@](C)(OC(C)=O)C[C@H](OC(=O)CCC)[C@@]1(O)[C@H]2OC(=O)[C@@]1(C)O [Thapsigargin] | ≤ 0.3 | ≤ 0.3 | ≤ 0.3 | ≤ 0.3 | ≤ 0.3 | 1 (active) | 1 (active) | 1 (active) | 1 (active) | 1 (active) | 1 (active) | 1 (active) | 1 (active) | 1 (active) | 1 (active) | 1 (active) | 1 (active) | 1 (active) | 1 (active) | 1 (active)
4 | COc1ccc(CCN2CCC(Nc3nc4ccccc4n3Cc3ccc(F)cc3)CC2)cc1 [astemizole] | ≤ 0.3 | 3 | 3 | 1 | 3 | 1 (active) | 1 (active) | 1 (active) | 1 (active) | 1 (active) | 1 (active) | 1 (active) | 1 (active) | 1 (active) | 1 (active) | 1 (active) | 1 (active) | 1 (active) | 1 (active) | 1 (active)
5 | CC[C@]12C=CCN3CC[C@]4(C(=C(C(=O)OC)C1)Nc1ccccc14)[C@@H]32 [Tabersonine dichlorhydrate] | 9 | 9 | 9 | 9 | 9 | 1 (active) | 1 (active) | 1 (active) | 0 (inactive) | 1 (active) | 1 (active) | 1 (active) | 1 (active) | 1 (active) | 1 (active) | 1 (active) | 1 (active) | 1 (active) | 1 (active) | 1 (active)
6 | CCn1cnc2c(Nc3cccc(Cl)c3)nc(N[C@H]3CCCC[C@H]3N)nc21 | 1 | 1 | 1 | 1 | 1 | 1 (active) | 1 (active) | 1 (active) | 1 (active) | 1 (active) | 1 (active) | 1 (active) | 1 (active) | 1 (active) | 1 (active) | 1 (active) | 1 (active) | 1 (active) | 1 (active) | 1 (active)
7 | CC(C)c1cccc(C(C)C)c1O [propofol] | – | – | – | – | 3 | 0 (inactive) | 0 (inactive) | 0 (inactive) | 0 (inactive) | 0 (inactive) | 0 (inactive) | 0 (inactive) | 0 (inactive) | 0 (inactive) | 0 (inactive) | 0 (inactive) | 0 (inactive) | 1 (active) | 0 (inactive) | 0 (inactive)
8 | C[C@@H]1C[C@@H]([C@H](O)CC2CC(=O)NC(=O)C2)C(=O)[C@@H](C)C1 [Cycloheximide] | – | ≤ 0.3 | ≤ 0.3 | ≤ 0.3 | ≤ 0.3 | – | 1 (active) | – | 1 (active) | – | 1 (active) | 1 (active) | 1 (active) | 1 (active) | 1 (active) | 1 (active) | 1 (active) | 1 (active) | 1 (active) | 1 (active)
9 | Cc1c(C(=O)c2cccc3ccccc23)c2cccc3c2n1[C@H](CN1CCOCC1)CO3 [WIN 55,212-2 mesylate] | 9 | – | 9 | – | 9 | 0 (inactive) | 0 (inactive) | 1 (active) | 0 (inactive) | 0 (inactive) | 0 (inactive) | 0 (inactive) | 1 (active) | 0 (inactive) | 0 (inactive) | 1 (active) | 1 (active) | 1 (active) | 1 (active) | 0 (inactive)
10 | C[C@H]1CCCC=C[C@@H]2C[C@H](O)C[C@H]2[C@H](O)C=CC(=O)O1 [brefeldin-a] | – | ≤ 0.3 | ≤ 0.3 | ≤ 0.3 | ≤ 0.3 | – | 1 (active) | – | 1 (active) | – | 1 (active) | 1 (active) | 1 (active) | 1 (active) | 1 (active) | 1 (active) | 1 (active) | 1 (active) | 1 (active) | 1 (active)
